Growth data for 13 compounds are collected here from PubChem BioAssay (NCI).

About 83,000 compounds went through this panel and 20% of them were active in at least one assay; those are over-represented in the sample as a whole.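 Method: cells in 96-well plates; compound added at one concentration; 48 h incubation; percent growth measured; values under 10 scored active.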 A number with no mark means an inactive call. Active and inactive are the calls of the source.

Some test systems named below: NCI-H23 lung; NCI-H226 lung; NCI-H322M lung; HOP-62 NSCLC; NCI-H460 lung; HOP-92 NSCLC; NCI-H522 lung; A549/ATCC NSCLC; 786-0 renal; COLO 205 colon.
Common to all, as to experiment: NCI-60 one-dose screen, 48 h (100 = growth as untreated, 0 = no growth, -100 = all killed)
Common to all, as to conditions: 10 µM unless noted

As to `Cc1ccc(C(=O)Nc2cc(-c3ccccc3)cc(C(F)(F)F)c2)cc1C#Cc1cnc2cccnn12`, the growth is 63.3% with NCI-H23 lung; 51.2% in the assay with NCI-H226 lung; 102% with NCI-H322M lung; 108% with HOP-62 NSCLC; 51.1% in the assay with NCI-H460 lung; 95.4% in the assay on HOP-92 NSCLC. Moreover, the growth in the assay with NCI-H522 lung was 56.3%; in the assay with A549/ATCC NSCLC, 68.9%; with 786-0 renal it was 60%; with COLO 205 colon, 73.1%.
With `Cc1cccc(NCC(=O)N2CCN(c3ncnc4c3cnn4-c3ccccc3)CC2)c1`, the growth in the assay on NCI-H23 lung is 58.4%; in the assay on NCI-H226 lung it was 54.5%; with NCI-H322M lung it was 69.3%; in the assay on HOP-62 NSCLC it was 67.4%; with NCI-H460 lung, 65%; in the assay with HOP-92 NSCLC it was 50.6%. Besides, the growth was -6.93% (active) in the assay on NCI-H522 lung, 65.3% in the assay with A549/ATCC NSCLC, 80.8% with 786-0 renal and 97.4% in the assay on COLO 205 colon.
On to `CC1=C(C(=O)Nc2ccccc2)C(c2cccc3ccccc23)n2c(nc3ccccc32)N1` (stereo not given), for which the growth with NCI-H23 lung is 76.7%; in the assay on NCI-H226 lung, -39.8% (active); with NCI-H322M lung, 44%; in the assay with HOP-62 NSCLC, -61.9% (active); in the assay on NCI-H460 lung it was 27.6%; with HOP-92 NSCLC, 1.76% (active). In addition, the growth with NCI-H522 lung was 63.6%; in the assay with A549/ATCC NSCLC, 28.2%; with 786-0 renal, 6.29% (active); in the assay with COLO 205 colon, 95.2%.
For the compound `FC(F)(F)c1cc2c(Cl)ncnc2n1CCN1CCOCC1`, the growth was 62.9% with NCI-H23 lung; 91.4% in the assay with NCI-H226 lung; 74.9% with NCI-H322M lung; 91.5% in the assay on HOP-62 NSCLC; 86% with NCI-H460 lung; 107% in the assay on HOP-92 NSCLC. Moreover, the growth in the assay with NCI-H522 lung is -80.3% (active); in the assay with A549/ATCC NSCLC, 92.3%; with 786-0 renal, 99.3%; in the assay with COLO 205 colon, 79.5%.
On to `O=C(N=Nc1c(O)[nH]c2ccc(Cl)cc12)c1ccc2nc(-c3ccc(Cl)cc3)[nH]c2c1`, for which the growth with NCI-H23 lung was -71.5% (active); in the assay with NCI-H226 lung, 51.1%; in the assay with NCI-H322M lung, 31.4%; in the assay on HOP-62 NSCLC it was -37.9% (active); in the assay on NCI-H460 lung, 11.8%; with HOP-92 NSCLC, -0.983% (active). Besides, the growth in the assay with NCI-H522 lung was -26.9% (active); in the assay on A549/ATCC NSCLC it was 41.5%; in the assay with 786-0 renal, -72.6% (active); with COLO 205 colon, -17.6% (active).
For `CC1=C(C(=O)OCc2ccccc2)C(c2cccc3ccccc23)n2c(nc3ccccc32)N1` (stereo not given), the growth is 46.4% with NCI-H23 lung; 19.4% with NCI-H226 lung; 36.6% in the assay on NCI-H322M lung; 38.3% with HOP-62 NSCLC; 9.99% (active) in the assay with NCI-H460 lung; 64.6% with HOP-92 NSCLC. Besides, the growth in the assay on NCI-H522 lung is -42.2% (active); in the assay with A549/ATCC NSCLC, 33.9%; with 786-0 renal, 30.3%; in the assay with COLO 205 colon, 13.9%.
`Cc1ccc(C2CC(c3ccc(NC(=S)Nc4ccccc4)cc3)=NN2c2ccc(S(N)(=O)=O)cc2)cc1` (stereo not given): the growth is 23.6% with NCI-H23 lung; -7.72% (active) in the assay on NCI-H226 lung; 45.6% in the assay with NCI-H322M lung; 34.6% in the assay on HOP-62 NSCLC; -11.1% (active) with NCI-H460 lung; 7.59% (active) in the assay on HOP-92 NSCLC. In addition, the growth with NCI-H522 lung is 15.8%; in the assay with A549/ATCC NSCLC, 15.1%; in the assay with 786-0 renal it was 18.6%; in the assay with COLO 205 colon, -3.89% (active).
Take `Nc1nnc(CS(=O)(=O)c2ccccc2)s1`: the growth with NCI-H23 lung is 107%; in the assay with NCI-H226 lung, 121%; in the assay on NCI-H322M lung, 94.6%; in the assay on HOP-62 NSCLC it was 102%; in the assay on NCI-H460 lung it was 114%; in the assay on HOP-92 NSCLC, 86.5%. Besides, the growth in the assay with NCI-H522 lung is 80.8%; in the assay with A549/ATCC NSCLC, 102%; with 786-0 renal, 108%; in the assay on COLO 205 colon, 117%.
Consider `CN(C)c1nc(NCCNS(=O)(=O)c2ccc(C(=O)/C=C/c3ccc(C(F)(F)F)cc3)cc2)nc(N2CCOCC2)n1`, for which the growth in the assay with NCI-H23 lung was -64.2% (active); with NCI-H226 lung, 60.8%; in the assay on NCI-H322M lung, 72%; in the assay on HOP-62 NSCLC, 80.1%; in the assay on NCI-H460 lung, 28.8%; in the assay with HOP-92 NSCLC, 32.3%. In addition, the growth is 18.5% in the assay on NCI-H522 lung, 16.6% with A549/ATCC NSCLC, -85.1% (active) with 786-0 renal and 16.1% in the assay with COLO 205 colon.
In the case of `CN1C(=O)/C(=C/c2ccco2)S/C1=N/c1nccs1`, the growth is 97.3% in the assay on NCI-H23 lung; 113% in the assay on NCI-H226 lung; 94.3% in the assay on NCI-H322M lung; 108% in the assay with HOP-62 NSCLC; 103% with NCI-H460 lung; 114% in the assay with HOP-92 NSCLC. Besides, the growth in the assay with NCI-H522 lung was 100%; in the assay on A549/ATCC NSCLC it was 107%; with 786-0 renal, 97.6%; with COLO 205 colon, 121%.
With `CCCN(CCC)S(=O)(=O)c1ccc(C(=O)O)cc1.CCCN(CCC)S(=O)(=O)c1ccc(C(=O)O)cc1.[Cl][Pt+2][Cl].[NH2-].[NH2-]`, the growth in the assay on NCI-H23 lung is -44.1% (active); in the assay with NCI-H226 lung, 23.2%; in the assay on NCI-H322M lung, 42.6%; with HOP-62 NSCLC, 30.4%; in the assay with NCI-H460 lung, 0.596% (active); in the assay on HOP-92 NSCLC it was 5.16% (active). The growth was -54.9% (active) with NCI-H522 lung, 33% with A549/ATCC NSCLC, 14% in the assay with 786-0 renal and -57.7% (active) in the assay on COLO 205 colon.
In the case of `COc1ccc(-c2cc(C)nc3[nH]c(=O)sc23)cc1`, the growth is 74.3% with NCI-H23 lung; 36.3% in the assay on NCI-H226 lung; 68.4% in the assay with NCI-H322M lung; 44.9% in the assay on HOP-62 NSCLC; 52.4% in the assay on NCI-H460 lung; 16.3% in the assay on HOP-92 NSCLC. Further, the growth is 61.8% with NCI-H522 lung, 52.8% in the assay on A549/ATCC NSCLC, 0.453% (active) in the assay on 786-0 renal and 119% with COLO 205 colon.
In the case of `O=C(Nc1ccc(F)cc1)Nc1nc2ccc([N+](=O)[O-])cc2s1`, the growth is -11.8% (active) with NCI-H23 lung; 1.42% (active) with NCI-H226 lung; 7.52% (active) with NCI-H322M lung; -0.8% (active) in the assay on HOP-62 NSCLC; -3.01% (active) with NCI-H460 lung; -3.56% (active) in the assay with HOP-92 NSCLC. The growth in the assay with NCI-H522 lung is -23.7% (active); with A549/ATCC NSCLC, 6.83% (active); in the assay with 786-0 renal, 1.6% (active); in the assay on COLO 205 colon it was -77.5% (active).
